Bioassay records: PubChem BioAssay, Broad Institute
These entries were drawn from the full list.
aSyn 5UTR act: Activators working through SNCA 5'UTR binding (MLPCN); 7.1% of 300,000 active; activity score, % (tested at 7.5 µM), hits read low; alpha-synuclein 5'UTR reporter, activators screen; in the data active means activity score below about -60%
Starred values were filed as active, the others as inactive.

How did Cc1cc(C)cc(C(=O)N2CC(=O)Nc3ccccc32)c1 do in these assays?
aSyn 5UTR act: 110

Results for CCCOc1cccc(C(=O)NC(=S)Nc2ccccc2)c1 ?
aSyn 5UTR act: -102*

What do the screens show for `Cc1c(C(=O)Nc2ccc(N3CCOCC3)cc2)oc2ccccc12`?
aSyn 5UTR act: -166*

What do the screens show for `O=C(Nc1ccc(F)cc1)c1cc2ccccc2o1`?
aSyn 5UTR act: -153*

How did NC(=O)c1ccccc1NC(=O)/C=C/c1ccccc1 do in these assays?
aSyn 5UTR act: -116*

What do the screens show for `COc1ccc(/C=N/NC(=O)c2cnccn2)cc1O`?
aSyn 5UTR act: -63*

Results for CCCCSc1nnc(-c2ccc(C)cc2)n1C ?
aSyn 5UTR act: -109*

What do the screens show for `Cc1ccc(/C=N/NC(=O)c2n[nH]c3c2CCCC3)cc1`?
aSyn 5UTR act: 77

Results for C=CCn1c(C)nc2c(sc3nc4c(cc32)COC(C)(C)C4)c1=O ?
aSyn 5UTR act: -130*

Results for CC(/C=N/NC(=O)c1sc(N)nc1C)=C\c1ccccc1 ?
aSyn 5UTR act: -116*

What do the screens show for `COc1ccc(Cl)cc1C(=O)Nc1ccc(Br)c(C)n1`?
aSyn 5UTR act: -78*

Results for O=C(C[n+]1cc(-c2ccc(F)cc2)n2c1CCC2)Nc1nc(-c2ccccc2)cs1 ?
aSyn 5UTR act: -89*

Results for COc1cc(/C=N/NC(N)=S)cc(Br)c1OCc1ccccc1F ?
aSyn 5UTR act: -74*

Results for CCOc1ccc(-c2cc(CCCC(=O)Nc3cc(OC)ccc3OC)no2)cc1 ?
aSyn 5UTR act: 83

Results for COCCn1c(C)cc(C(=O)COC(=O)c2ccc(Cl)c(S(N)(=O)=O)c2)c1C ?
aSyn 5UTR act: -103*

How did Cc1ccnc2nc(NC(=O)c3ccco3)nn12 do in these assays?
aSyn 5UTR act: -81*

Results for CCN(CC(=O)Nc1c(F)cccc1F)C(=O)/C=C/c1ccc(S(=O)(=O)N2CCCCCC2)cc1 ?
aSyn 5UTR act: 78

What do the screens show for `CC(C)c1ccc(NC(=S)NN2CCOCC2)cc1`?
aSyn 5UTR act: -135*

How did CCC(=O)Nc1cccc(NC(=S)NC(=O)c2cccc(C)c2)c1 do in these assays?
aSyn 5UTR act: -172*

How did CCCc1ccc(Oc2cc(C)nc(N3CCOCC3)n2)cc1 do in these assays?
aSyn 5UTR act: -63*

How did CCCCCN=Cc1c(C)[nH]n(-c2nc3ccccc3s2)c1=O do in these assays?
aSyn 5UTR act: 62

How did O=C(Nc1cccc(O)c1)c1cnn2cccnc12 do in these assays?
aSyn 5UTR act: -110*

What do the screens show for `COc1ccc(-c2nc(-c3ccncc3)no2)cc1OC`?
aSyn 5UTR act: -121*

Results for N#CCCCCn1ccc(NC(=O)c2ccc(Cl)cc2O)n1 ?
aSyn 5UTR act: -81*

Results for NC(=O)c1ccccc1NC(=O)c1ccc2c(c1)OCO2 ?
aSyn 5UTR act: -152*

How did O=C(O)c1ccc(-c2nc(-c3ccccc3Cl)cs2)cc1 do in these assays?
aSyn 5UTR act: -118*

Results for O=C(/C=C/c1cccs1)Nc1nncs1 ?
aSyn 5UTR act: -162*

What do the screens show for `CCOC(=O)/C(C#N)=C\C=C1C=CN(C)C=C1`?
aSyn 5UTR act: -150*

How did Cc1cccc(C(=O)NC(C(=O)Nc2nc(-c3ccccn3)cs2)C(C)C)c1 (stereo not given) do in these assays?
aSyn 5UTR act: 81

How did CCc1nnc(NC(=O)c2oc3cc(C)c(C)cc3c2C)s1 do in these assays?
aSyn 5UTR act: -102*

How did Oc1cccc2c3c(oc12)CCCC3 do in these assays?
aSyn 5UTR act: 52

Results for COc1ccc(-c2csc(C)n2)cc1 ?
aSyn 5UTR act: -100*

Results for CSc1ccc(COC(=O)c2cc([N+](=O)[O-])ccc2N2CCOCC2)cc1 ?
aSyn 5UTR act: 67

Results for COc1ccc(Cl)cc1C(=O)Nc1cccnc1Cl ?
aSyn 5UTR act: -78*

What do the screens show for `CCN(Cc1ccccc1)c1ccc(/C=N/N=C(N)N)cc1`?
aSyn 5UTR act: 94

What do the screens show for `O=C(CSCC(=O)N1CCOCC1)Nc1nc(-c2ccc3c(c2)OCO3)cs1`?
aSyn 5UTR act: -131*

How did COc1ccccc1/C=C/C=N/Nc1cccc(C(=O)O)c1 do in these assays?
aSyn 5UTR act: -119*

Results for CCOC(=O)c1c(C)[nH]c(C(=O)COC(=O)C2(C)CC2(Cl)Cl)c1C (stereo not given) ?
aSyn 5UTR act: -171*

What do the screens show for `Cn1cccc1C(=O)C(=O)Nc1ccc(Cl)cc1`?
aSyn 5UTR act: -119*

How did Cc1ccc(Nc2nc(N)nc(CSc3ncccn3)n2)cc1 do in these assays?
aSyn 5UTR act: -132*

Results for NNc1nc2c(F)cc(F)cc2s1 ?
aSyn 5UTR act: -164*

Results for CCc1c(-c2ccccc2)nc2sc3c(c2c1N)CCCC3 ?
aSyn 5UTR act: -113*

Results for O=C(Nc1nc(-c2ccc(Cl)cc2)cs1)C1=COCCO1 ?
aSyn 5UTR act: -109*

Results for CCOC(=O)c1sc(N)c(C(=O)OCC)c1C ?
aSyn 5UTR act: -65*

Results for Oc1ccc(Nc2nc(N3CCCC3)c3ccccc3n2)cc1 ?
aSyn 5UTR act: -579*

How did CC(=O)c1cc2c(cc1NC(=O)CSc1nc3ccccc3o1)OCO2 do in these assays?
aSyn 5UTR act: -154*

What do the screens show for `O=c1cc(-c2ccco2)oc2ccc(Cl)cc12`?
aSyn 5UTR act: -96*

How did CCc1ccc(NC(=O)c2cnn3ccccc23)cc1 do in these assays?
aSyn 5UTR act: 78

What do the screens show for `Cc1ccc2nc(-c3ccccc3O)c(Nc3ccc4c(c3)OCCO4)n2c1`?
aSyn 5UTR act: -65*

How did N#Cc1c(C(F)(F)F)cc(-c2ccc(Cl)c(Cl)c2)nc1SCCN1CCOCC1 do in these assays?
aSyn 5UTR act: -64*

How did Cc1nc(CNC(=O)c2cc(COc3c(F)cccc3F)on2)cs1 do in these assays?
aSyn 5UTR act: 41

Results for CCOC(=O)C1CCN(C(=O)C2CCN(c3ncnc4c3nc3n4CCCCC3)CC2)CC1 ?
aSyn 5UTR act: -108*

Results for COc1cc(CNC(C)c2ccccc2)cc(Br)c1OCc1ccc(F)cc1 (stereo not given) ?
aSyn 5UTR act: 59

Results for COc1ccc(-c2cc(C(=O)Nc3ccc(C)cc3)no2)cc1 ?
aSyn 5UTR act: -71*

Results for S=c1nc[nH]c2nc[nH]c12 ?
aSyn 5UTR act: 67

How did C/C(=N\NC(=O)CN1CCCCC1)c1cccc([N+](=O)[O-])c1 do in these assays?
aSyn 5UTR act: -93*

What do the screens show for `NC(=O)c1ccsc1NC(=O)CSc1ccccc1F`?
aSyn 5UTR act: -119*

How did CCOc1ccc(NCc2nc3ccccc3n2CCOc2ccccc2)cc1 do in these assays?
aSyn 5UTR act: -67*

Results for Cc1ccc(CNC(=O)Cc2ccc(-c3ccccc3)cc2)cc1 ?
aSyn 5UTR act: 73

How did CC(=O)c1cnc2cc(-c3cccc(Br)c3)nn2c1C do in these assays?
aSyn 5UTR act: -213*

How did CN1CCN(C2=C(Cl)C(=O)N(Cc3ccccc3)C2=O)CC1 do in these assays?
aSyn 5UTR act: -120*

How did COc1ccc(C(=O)NNC(=O)c2cccc(F)c2)cc1 do in these assays?
aSyn 5UTR act: -82*
